Source: PubChem BioAssay (NCI)
About 83,000 compounds went through this panel and 20% of them were active in at least one assay; those are over-represented in the sample as a whole.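 Negative percent growth values reflect cell death: -40 means 40% of the cells present at the start died, and -100 means all died.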 Values without a mark were called inactive. Active and inactive are the calls of the source. How the source made its calls: active means growth percent below 10; inactive means the rest.

What was measured:
Assay in all cases: NCI-60 one-dose screen, 48 h (100 = growth as untreated, 0 = no growth, -100 = all killed)
RPMI-8226 leukemia = settings: 10 µM unless noted
OVCAR-8 ovarian = settings: 10 µM unless noted
OVCAR-5 ovarian = settings: 10 µM unless noted
OVCAR-4 ovarian = settings: 10 µM unless noted
SK-OV-3 ovarian = settings: 10 µM unless noted
IGROV1 ovarian = settings: 10 µM unless noted
OVCAR-3 ovarian = settings: 10 µM unless noted
HS 578T breast = settings: 10 µM unless noted
NCI/ADR-RES ovarian = settings: 10 µM unless noted
T-47D breast = settings: 10 µM unless noted
MDA-MB-435 melanoma = settings: 10 µM unless noted
SW-620 colon = settings: 10 µM unless noted
MCF7 breast = settings: 10 µM
HCC-2998 colon = settings: 10 µM unless noted
KM12 colon = settings: 10 µM unless noted
BT-549 breast = settings: 10 µM unless noted
HCT-116 colon = settings: 10 µM unless noted

SMILES	growth (RPMI-8226 leukemia)	growth (OVCAR-8 ovarian)	growth (OVCAR-5 ovarian)	growth (OVCAR-4 ovarian)	growth (SK-OV-3 ovarian)	growth (IGROV1 ovarian)	growth (OVCAR-3 ovarian)	growth (HS 578T breast)	growth (NCI/ADR-RES ovarian)	growth (T-47D breast)	growth (MDA-MB-435 melanoma)	growth (SW-620 colon)	growth (MCF7 breast)	growth (HCC-2998 colon)	growth (KM12 colon)	growth (BT-549 breast)	growth (HCT-116 colon)
O=C(c1ccccc1)N(C(=S)NCCc1ccc(Cl)cc1)c1ccccc1	-30.9% (active)	105%	91.2%	96.9%	114%	102%	98%	112%	99%	59.6%	84%	76.9%	38.6%	101%	52.3%	–	–
C#CCn1cc(C=C2C(=O)N(C)C(=O)N(C)C2=O)c2cc(Cl)ccc21	105%	107%	108%	109%	115%	102%	108%	91.4%	107%	–	103%	99.5%	100%	112%	104%	116%	109%
O=C(Nc1ccc(I)cc1F)c1cc(Cl)ccc1O	-29.3% (active)	10.1%	26.1%	15%	4.21% (active)	16.2%	4.4% (active)	5.53% (active)	9.54% (active)	-4.67% (active)	–	8.71% (active)	–	17.6%	-10.9% (active)	–	-29.5% (active)
O=c1oc2ccc(F)cc2c(=O)n1-c1ccc(I)cc1F	-20.4% (active)	8.61% (active)	22.2%	12.4%	-4.12% (active)	17.2%	8.05% (active)	-4.95% (active)	2.32% (active)	-16.2% (active)	-1.4% (active)	11%	–	14.6%	-0.975% (active)	–	7.36% (active)
OC(CNC1CCCCC1)Cn1c2ccc(I)cc2c2cc(I)ccc21 (configuration not stated)	52.2%	70.9%	82.9%	77%	91.6%	70.8%	65.7%	79.6%	62.8%	–	66.9%	79.5%	69.9%	94.3%	74.5%	85.9%	65.2%
O=c1oc2ccc(Br)cc2c(=O)n1-c1ccc(I)cc1F	-28.3% (active)	10.4%	22%	15.2%	6.53% (active)	15.8%	5.31% (active)	0.536% (active)	9.96% (active)	-1.18% (active)	-1.76% (active)	10%	1.41% (active)	18.3%	-18% (active)	–	0.0693% (active)
COc1ccc(-c2cn[nH]c2-c2ccc(OC)c(O)c2)cc1	77.5%	88.4%	99.1%	90.2%	86.8%	77.2%	81.1%	75.9%	49.2%	–	3.35% (active)	38%	35.4%	85.8%	44.8%	74.1%	61.4%
O=C(CCc1nnc2sc(COc3ccccc3)nn12)c1nc2ncccc2[nH]1	140%	98.9%	98.4%	100%	94.7%	87.2%	108%	79%	106%	92.7%	–	85.8%	–	99.8%	99.8%	–	91.3%
CC[C@]1(O)C[C@@H]2CN(CCc3c([nH]c4ccccc34)[C@@](C(=O)OC)(c3cc4c(cc3OC)N(C)[C@H]3[C@@](O)(C(=O)OC)[C@H](OC(C)=O)[C@]5(CC)C=CCN6CC[C@]43[C@@H]65)C2)C1	11.3%	21.5%	17.4%	33.7%	43.5%	9.76% (active)	-4.09% (active)	15.8%	-19.8% (active)	68.6%	-38% (active)	22.7%	10.6%	0.153% (active)	8.64% (active)	–	7.92% (active)
O=C(CCc1nnc2sc(-c3ccc(Cl)cc3Cl)nn12)c1nc2ncccc2[nH]1	-2.08% (active)	0.0907% (active)	-49.3% (active)	-37.7% (active)	36.1%	-14.8% (active)	-68.7% (active)	0.818% (active)	-3.89% (active)	-26.3% (active)	-31.2% (active)	-30.4% (active)	–	-71.6% (active)	-52.2% (active)	–	-73.6% (active)
O=c1oc2ccc(Br)cc2c(=O)n1-c1ccc(F)cc1F	-4.83% (active)	11%	20.1%	15%	-10.9% (active)	19.3%	4.73% (active)	5.31% (active)	5.44% (active)	-9.1% (active)	2.57% (active)	16.3%	–	17.4%	4.24% (active)	–	4.49% (active)
CSc1nc2c(c(=O)n1C)N=C1c3ccccc3C(=O)C1C(c1ccccc1)N2 (configuration not stated)	94.9%	77.7%	87.9%	72.6%	72.4%	30.4%	39.4%	71.8%	55.8%	–	7.03% (active)	70.7%	58.7%	64.8%	63.5%	82.3%	71.3%
O=C1c2cc(Br)ccc2Oc2cc([N+](=O)[O-])ccc2N1c1ccc(I)cc1F	104%	94.6%	97.7%	94.5%	115%	97.9%	109%	101%	99.6%	100%	–	94.2%	97.1%	102%	100%	–	87.5%
CC(C)C[C@H](C(=O)N[C@@H](C)C(N)=O)N1CC=CCN(O)S1(=O)=O	106% [5 µM]	96.4% [5 µM]	99.3% [5 µM]	106% [5 µM]	108% [5 µM]	120% [5 µM]	110% [5 µM]	110% [5 µM]	105% [5 µM]	103% [5 µM]	119% [5 µM]	103% [5 µM]	–	110% [5 µM]	109% [5 µM]	–	109% [5 µM]
COc1ccc(C2C3=C(COC3=O)N(CCO)c3cc4c(cc32)OCCO4)cc1 (configuration not stated)	99.9%	84.6%	99.8%	98.8%	86.5%	80.7%	50.4%	71.6%	95.5%	80.4%	1.1% (active)	55.2%	–	76.5%	49%	–	77.2%
COc1cc(NC(=O)CCSc2nc3ccccc3c(=O)n2CCc2ccccn2)cc(OC)c1OC	79%	79.1%	89.4%	46.6%	78.9%	99.8%	110%	89.2%	89.4%	–	101%	101%	62.4%	97.5%	99.8%	73.4%	85.5%
O=c1oc2ccc(F)cc2c(=O)n1-c1ccc(Cl)cc1F	-23.1% (active)	9.27% (active)	17.6%	13.3%	-11.5% (active)	18.9%	8.61% (active)	-0.15% (active)	2.98% (active)	-19% (active)	1.54% (active)	11.3%	–	9.7% (active)	2.07% (active)	–	3.98% (active)
CC(C)CCNCC(O)Cn1c2ccccc2c2ccccc21 (configuration not stated)	-24% (active)	6.95% (active)	41.3%	21.8%	28.5%	10.3%	-36.2% (active)	24.3%	20%	–	5.65% (active)	12.5%	8.76% (active)	12.1%	15.7%	84.3%	4% (active)
O=c1oc2ccc(Cl)cc2c(=O)n1-c1ccc(Cl)cc1F	-28.5% (active)	8.62% (active)	24.6%	11%	-2.36% (active)	14.3%	5.29% (active)	-5.3% (active)	6.2% (active)	-12% (active)	-5.48% (active)	9.15% (active)	0.727% (active)	10.7%	-9.11% (active)	–	2.58% (active)
O=C(Nc1ccc(Cl)cc1F)c1cc(I)ccc1O	3.96% (active)	10.1%	79.9%	23.1%	-4.98% (active)	27.2%	10.4%	3.41% (active)	11.3%	-0.952% (active)	–	27.4%	47%	81.6%	62%	–	21.2%
